Experimental data: PMC11062922 (Nature Chemical Biology, 2023)
Like-named read-outs stand apart in the source and are kept apart here.

Assays:
Design in all cases: species or system human, MV4-11 + K-562 + COLO205 + SK-N-BE2 + OVCAR-8
[1] = system: CDC42BPA; conditions: read-out: apparent Kd; compound concentrations: 100 nM and 1000 nM (sheet 'Samples'), CATDS: 4.4382649306469998E-2; n = 1
[2] = system: CDC42BPB; conditions: read-out: apparent Kd, compound concentrations: 100 nM and 1000 nM (sheet 'Samples'), n = 1
[3] = system: CDC7; conditions: read-out: apparent Kd; compound concentrations: 100 nM and 1000 nM (sheet 'Samples'), CATDS: 6.9489626335847196E-2; n = 1
[4] = system: CLK4; conditions: read-out: apparent Kd; compound concentrations: 100 nM and 1000 nM (sheet 'Samples'), CATDS: 5.9316803085408598E-2; n = 1
[5] = system: GSK3A; conditions: read-out: apparent Kd; compound concentrations: 100 nM and 1000 nM (sheet 'Samples'), CATDS: 0.14981802566128199; n = 1
[6] = system: GSK3B; conditions: read-out: apparent Kd; compound concentrations: 100 nM and 1000 nM (sheet 'Samples'), CATDS: 0.15901528532749901; n = 1
[7] = system: LATS1; conditions: read-out: apparent Kd; compound concentrations: 100 nM and 1000 nM (sheet 'Samples'), CATDS: 0.14331063333654301; n = 1
[8] = system: NQO1; conditions: read-out: apparent Kd; compound concentrations: 100 nM and 1000 nM (sheet 'Samples'), CATDS: 4.4968257492060203E-2; n = 1
[9] = system: PKN1; conditions: read-out: apparent Kd, n = 1
[10] = system: PKN2; conditions: read-out: apparent Kd; compound concentrations: 100 nM and 1000 nM (sheet 'Samples'), CATDS: 0.153152330435843; n = 1
[11] = system: PKN3; conditions: read-out: apparent Kd; compound concentrations: 100 nM and 1000 nM (sheet 'Samples'), CATDS: 4.6811653986635102E-2; n = 1
[12] = system: ROCK1; conditions: read-out: apparent Kd, compound concentrations: 100 nM and 1000 nM (sheet 'Samples'), n = 1
[13] = system: ROCK2; conditions: read-out: apparent Kd, compound concentrations: 100 nM and 1000 nM (sheet 'Samples'), n = 1
[14] = system: RPS6KA5; conditions: read-out: apparent Kd; compound concentrations: 100 nM and 1000 nM (sheet 'Samples'), CATDS: 4.9211147170022597E-2; n = 1
[15] = system: RPS6KB1; conditions: read-out: apparent Kd; compound concentrations: 100 nM and 1000 nM (sheet 'Samples'), CATDS: 0.131217569210515; n = 1
[16] = system: CAMK4; conditions: read-out: apparent Kd, compound concentrations: 100 nM and 1000 nM (sheet 'Samples'), n = 1
[17] = system: CSNK1A1; conditions: read-out: apparent Kd; compound concentrations: 100 nM and 1000 nM (sheet 'Samples'), CATDS: 0.27381506430700697; n = 1
[18] = system: RIOK2; conditions: read-out: apparent Kd; compound concentrations: 100 nM and 1000 nM (sheet 'Samples'), CATDS: 0.35131899059620803; n = 1
[19] = system: CDC42BPG; conditions: read-out: apparent Kd, n = 1
[20] = system: FLT4; conditions: read-out: apparent Kd; compound concentrations:100 nM and 1000 nM (sheet 'Samples'); n = 1
[21] = system: MAP3K1; conditions: read-out: apparent Kd; compound concentrations:100 nM and 1000 nM (sheet 'Samples'); n = 1
[22] = system: MAP4K5; conditions: read-out: apparent Kd; compound concentrations:100 nM and 1000 nM (sheet 'Samples'); n = 1
[23] = system: STK10; conditions: read-out: apparent Kd; compound concentrations:100 nM and 1000 nM (sheet 'Samples'); n = 1
[24] = system: PRKX; conditions: read-out: apparent Kd; compound concentrations: 100 nM and 1000 nM (sheet 'Samples'), CATDS: 0.17762279557226701; n = 1
[25] = system: CAMK2B; conditions: read-out: apparent Kd, n = 1
[26] = system: PBK; conditions: read-out: apparent Kd; compound concentrations:100 nM and 1000 nM (sheet 'Samples'); n = 1
[27] = system: CDC42; conditions: read-out: apparent Kd; compound concentrations: 100 nM and 1000 nM (sheet 'Samples'), CATDS: 0.48931368679936299; n = 1
[28] = system: CDKL5; conditions: read-out: apparent Kd; compound concentrations: 100 nM and 1000 nM (sheet 'Samples'), CATDS: 0.51116349982272002; n = 1
[29] = system: CAMK2D; conditions: read-out: apparent Kd; compound concentrations: 100 nM and 1000 nM (sheet 'Samples'), CATDS: 0.25731079955705399; n = 1
[30] = system: CDK10; conditions: read-out: apparent Kd; compound concentrations: 100 nM and 1000 nM (sheet 'Samples'), CATDS: 0.15001944527595701; n = 1
[31] = system: FN3K; conditions: read-out: apparent Kd; compound concentrations: 100 nM and 1000 nM (sheet 'Samples'), CATDS: 0.12433120780871; n = 1
[32] = system: ICK; conditions: read-out: apparent Kd; compound concentrations: 100 nM and 1000 nM (sheet 'Samples'), CATDS: 0.14025095323079101; n = 1
[33] = system: MAPK1; conditions: read-out: apparent Kd; compound concentrations: 100 nM and 1000 nM (sheet 'Samples'), CATDS: 0.154787589884953; n = 1
[34] = compound concentrations:100 nM and 1000 nM (sheet 'Samples')

Nc1nonc1-c1nc2cnccc2n1C1CCCCC1 [SB-734117]
potency estimated from few doses [1]: 2000 nM
potency estimated from few doses ([2]; CATDS: 5.2868246392704099E-2): 1000 nM
potency estimated from few doses [3]: 446 nM
potency estimated from few doses [4]: 693 nM
potency estimated from few doses [5]: 91.8 nM
potency estimated from few doses [6]: 83.3 nM
potency estimated from few doses [7]: 98.8 nM
potency estimated from few doses [8]: 1880 nM
potency estimated from few doses ([9]; compound concentrations: 100 nM and 1000 nM (sheet 'Samples'), CATDS: 5.3241919532380499E-2): 977 nM
potency estimated from few doses [10]: 88.5 nM
potency estimated from few doses [11]: 1580 nM
potency estimated from few doses ([12]; CATDS: 5.1294364781544602E-2): 1110 nM
potency estimated from few doses ([13]; CATDS: 6.2443237217646497E-2): 596 nM
potency estimated from few doses [14]: 1300 nM
potency estimated from few doses [15]: 115 nM

COc1ccc(C2=C(N3CCc4ccccc43)C(=O)NC2=O)cc1 [SB-361058]
potency estimated from few doses ([16]; CATDS: 0.39976270483603599): 1170 nM
potency estimated from few doses [17]: 2590 nM
potency estimated from few doses [18]: 1480 nM

COc1cc2ncn(-c3cc(O[C@@H](C)c4ccccc4Cl)c(C(N)=O)s3)c2cc1OC [GSK237700A]
potency estimated from few doses [19, 34]: 2140 nM
potency estimated from few doses [20]: 1530 nM
potency estimated from few doses [21]: 1500 nM
potency estimated from few doses [22]: 2080 nM
potency estimated from few doses [23]: 1820 nM

C/C(=C1/SC(NCc2cccs2)=NC1=O)c1ccc2ncccc2c1 [RO4607009-000]
potency estimated from few doses ([16]; CATDS: 0.39593568375035498): 2260 nM
potency estimated from few doses ([19]; compound concentrations: 100 nM and 1000 nM (sheet 'Samples'), CATDS: 0.67827085462466996): 701 nM

CC1=C(C(=O)Nc2cc(Cl)c3[nH]ncc3c2)C(c2ccc(C(F)(F)F)cc2)CC(=O)N1 (stereo not shown) [GSK466317A]
potency estimated from few doses ([2]; CATDS: 0.18288519935085101): 1940 nM
potency estimated from few doses [24]: 2180 nM
potency estimated from few doses ([12]; CATDS: 0.39431900573288498): 277 nM
potency estimated from few doses ([13]; CATDS: 0.422625118244225): 246 nM

C[C@@H]1CCN(C(=O)CO)C[C@@H]1N(C)c1ncnc2[nH]ccc12 [PFE-PKIS_34]
potency estimated from few doses [25, 34]: 563 nM
potency estimated from few doses [26]: 1930 nM
potency estimated from few doses [9, 34]: 1140 nM

COc1ccc(Nc2nccc(N3CCC(NC(=O)Nc4cccc(C(C)=O)c4)C3)n2)cc1 (stereo not shown) [GSK1379731A]
potency estimated from few doses [27]: 1580 nM
potency estimated from few doses [28]: 1450 nM

Cn1cc(C2=C(N3CCOCC3)C(=O)NC2=O)c2ccccc21 [RO3303031-000]
potency estimated from few doses ([25]; compound concentrations: 100 nM and 1000 nM (sheet 'Samples'), CATDS: 0.26217327719794398): 327 nM
potency estimated from few doses [29]: 336 nM
potency estimated from few doses [30]: 957 nM
potency estimated from few doses [31]: 1620 nM
potency estimated from few doses [32]: 1140 nM
potency estimated from few doses [33]: 887 nM
